Screening results as filed in PubChem.
Only some compounds are listed: those with a hit (about 2.4% of all), similar ones and a draw of the others.
ClpP mod: qHTS Assay for Activators of ClpP. ATP-dependent Clp protease proteolytic subunit (Bacillus subtilis (strain 168)), P80244. purified B. subtilis ClpP, FRET peptide cleavage, 20 min. Potency, µM (series often up to 57.5 µM). 340,000 tested, 1.9% active; active = well fitted falling curve with a large enough effect; inconclusive = small, poorly fitted or top-dose-only effect; inactive = no such curve, though single readings can be large or run the other way; also: the source files actives as falling curves though it sought activators and does not explain the sign; nearly all actives have a fitted effect of over 65% in size
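Buffer: 100 mM Tris/HCl pH8, 100 mM KCl, 0.05% low protease BSA, 2.5% glycerol, 0.01% Tween-20. ClpP 10 microg/mL final; 20 min RT; delta FRET normalized to ADEP and DMSO controls.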
TDP1 block: qHTS Assay for Inhibitors of Tyrosyl-DNA Phosphodiesterase (TDP1); AID 485290, 2010; Tyrosyl-DNA phosphodiesterase 1 (Homo sapiens), Q9NUW8; Potency, µM (highest dose often 130 µM), actives largely listed as inhibitors; 350,000 tested, 0.28% active; recombinant TDP1, AlphaScreen DNA substrate cleavage; also: nearly all actives have a fitted effect of over 40% in size
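Enzyme-compound mixtures sat 15 min at room temperature, followed by a 5 min reaction with 15 nM final substrate and 10 min with AlphaScreen beads. Recombinant human Tdp1 was used at 1 nM final.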
TSG101-PTAP inh: qHTS Assay for Iinhibitors of HIV-1 Budding by Blocking the Interaction of PTAP/TSG101 | Fluorescence polarization, FITC-PTAP peptide / Tsg101 binding | Potency, µM (titrated, usually from 115 µM), usual class: inhibitors | 340,000 tested, under 10 active; active = well fitted inhibition curve with a large enough effect in the main read-out, with a control signal flat, not every such curve was filed as active; inconclusive = small, poorly fitted or top-dose-only effect, or effect the other way, or a change in a side signal; inactive = no such curve, though single readings can be large or run the other way
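Fluorescence anisotropy tracks displacement of a FITC-tagged PTAP peptide (50 nM) from the Tsg101 binding domain (10 uM), following a 20 min room-temperature incubation at pH 7.5.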
12-LOX inh: Primary qHTS assay for inhibitors of human arachidonate 12S-lipoxygenase (ALOX12): Round 2; AID 1671190, 2021; 580,000 tested, 1.1% active; Potency, µM (titrated, usually from 108 µM), hits mostly inhibitors; purified 12hLO, xylenol orange hydroperoxide absorbance
Target sequence (P18054 whole entry, looked up): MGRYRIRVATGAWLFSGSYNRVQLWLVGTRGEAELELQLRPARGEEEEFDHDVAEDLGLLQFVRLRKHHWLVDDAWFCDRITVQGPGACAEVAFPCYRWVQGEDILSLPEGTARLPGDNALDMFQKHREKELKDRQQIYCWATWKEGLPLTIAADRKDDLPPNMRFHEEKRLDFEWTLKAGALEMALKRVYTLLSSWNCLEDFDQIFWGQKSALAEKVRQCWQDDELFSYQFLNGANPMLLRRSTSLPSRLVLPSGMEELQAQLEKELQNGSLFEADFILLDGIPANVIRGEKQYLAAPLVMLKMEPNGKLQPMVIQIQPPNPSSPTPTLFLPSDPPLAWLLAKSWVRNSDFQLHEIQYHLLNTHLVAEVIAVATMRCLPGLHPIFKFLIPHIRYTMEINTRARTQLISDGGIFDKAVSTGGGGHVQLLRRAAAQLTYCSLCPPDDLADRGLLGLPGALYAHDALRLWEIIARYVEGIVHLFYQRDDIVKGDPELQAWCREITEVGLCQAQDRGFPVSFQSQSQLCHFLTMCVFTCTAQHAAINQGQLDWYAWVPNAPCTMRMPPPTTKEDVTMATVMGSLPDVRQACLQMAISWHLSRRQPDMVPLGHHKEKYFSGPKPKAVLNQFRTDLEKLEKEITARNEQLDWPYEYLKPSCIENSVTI
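Purified human 12hLO at 150 nM in 25 mM Hepes, 0.01% Triton X-100, pH 7.0, preincubated 15 min at room temperature with compound. Reaction started with 40 uM arachidonic acid, 30 min at room temperature. Hydroperoxide measured by Fe-xylenol orange, 573/405 nm absorbance ratio.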
Rango-impB inh: qHTS Assay for Inhibitors of Rango (Ran-regulated importin-beta cargo) - Importin beta complex formation | Rango CFP/YFP FRET sensor + importin beta, 45 min | Potency, µM (highest dose often 92.2 µM) | 340,000 tested, 0.031% active | AID 540263, 2011; calls by dose curve; also: nearly all actives have a fitted effect of over 15% in size
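Inhibition scored from the CFP 486 nm/YFP 530 nm FRET ratio 45 min after adding 0.125 microM importin beta to 50 nM Rango biosensor preincubated 5 min with compound (room temperature, PBS with DTT, Tween-20, BSA). No-importin wells as positive control.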
Rango dissoc inh: qHTS Assay for Inhibitors of RanGTP induced Rango (Ran-regulated importin-beta cargo) - Importin beta complex dissociation | 340,000 tested, 0.071% active | AID 540253, 2011 | Snurportin-1 (Homo sapiens) + GTP-binding nuclear protein Ran (Homo sapiens) + Importin … | Potency, µM (doses to about 46.1 µM) | Biochemical FRET Rango-importin beta, RanGTP-induced dissociation; calls by dose curve; also: nearly all actives have a fitted effect of over 45% in size
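Quantitative HTS using a FRET biosensor: 0.1 uM Rango, 0.25 uM importin beta, 0.6 uM Ran, 2 mM GTP, 0.2 uM RCC1 final, PBS with DTT, Tween-20 and BSA. Post-read taken 45 min after Ran addition.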
A number is an active result; i = inactive; ? = inconclusive; nt = not tested or not shown; ! = not active in a repeat; [ ] = dose if it differs, or a comment. Unless noted, calls follow the shape of the dose curve; as a rule, active = well fitted curve in the direction sought with a large enough effect; inconclusive = small, poorly fitted or top-dose-only effect, or another doubt; inactive = no such curve, though single readings can be large; an effect the other way counts as inactive or inconclusive.

SMILES | ClpP mod | TDP1 block | TSG101-PTAP inh | 12-LOX inh | Rango-impB inh | Rango dissoc inh
COc1cccc(-c2cc(C(F)(F)F)nc(N3CCC(C)CC3)n2)c1 | 25µM | i | i | i | i | i
N#C/C(=C\c1c[nH]c2ccccc12)C(N)=O | i | nt | i | ? | i | i
COc1ccc(N2CC(NC(=O)/C=C\c3ccc(OC)c(OC)c3)CC2=O)cc1 (stereo unspecified) | 32µM | i | nt | i | nt | nt
Cc1ccc2[nH]c(C(=O)Nc3c(C)n(C)n(-c4ccccc4)c3=O)cc2c1 | nt | nt | nt | i | nt | nt
COc1ccccc1C(=O)NC1CCN(c2cc(C(F)(F)F)ncn2)CC1 | nt | nt | nt | i | nt | nt
Clc1ccc(-c2cnc([C@@H]3COCCN3Cc3cnc[nH]3)[nH]2)cc1 | nt | nt | nt | i | nt | nt
CCOC(=O)c1sc(C)c2c1NC(C)(c1cccs1)NC2=O (stereo unspecified) | 28µM | i | nt | i | i | i
O=C(CCCCCn1c(=O)[nH]c2ccccc2c1=O)NCc1ccccc1 | i | i | nt | ? | nt | nt
CC(C)(C)c1ccc(-c2nnc(SCc3cccc(S(=O)(=O)N4CCOCC4)c3)n2N)cc1 | nt | nt | nt | i | nt | nt
Cc1cccc(-n2ccnc2SCC(=O)O)c1C | 10µM | i | i | i | i | i
CC(C)C[C@H]1CN([C@@H](CC(C)C)CN2CCCC2CN2C(=S)NC[C@@H]2Cc2ccccc2)C(=S)N1CC1CCCCC1 (stereo partly specified) | i | nt | nt | ? | nt | nt
COCCN(CCOC)Cc1cc(=O)oc2cc(OC)c(Cl)cc12 | i | nt | nt | ? | nt | nt
O=C(c1ccccc1)N1CCn2c(nn(-c3ccc(F)cc3)c2=O)C1 | nt | nt | nt | i | nt | nt
NC(=O)Cn1cc(C(=O)c2cccs2)c2ccccc21 | 20µM | i | i | i | i | i
CCOc1ccc2nc(NC(=S)N(C)C)sc2c1 | i | i | i | 45µM | i | i
COc1cccc(CN2CCN(c3ncccn3)CC2)c1 | i | i | i | 0.794µM | i | i
Cn1ccc2c(N3CCCC3)cc3c(c21)C1CCC3C1 (stereo unspecified) | i | nt | nt | 45µM | nt | nt
Cc1ccc(-c2cc(Nc3ccccc3)nc(C)n2)cc1 | nt | nt | nt | 7.1µM | nt | nt
CCN(CC)CC(O)COc1ccc2c(c1)OCO2 (stereo unspecified) | 13µM | i | i | i | i | i
FC(F)(F)c1cc(-c2ccccc2)nc(-n2cc(Cl)cn2)n1 | i | i | i | i | i | i
Cc1ccc(C(=O)N2CCC3(CC2)NC(=O)N(c2cccc(F)c2)N3)s1 | nt | nt | nt | i | nt | nt
O=C(NCc1ccccc1)c1nn(-c2ccccc2)nc1CO | 31.6µM | i | nt | i | nt | nt
COc1ccc([N+](=O)[O-])cc1NC(=O)C(C)Sc1nc(C)c(C)c(C)n1 (stereo unspecified) | 28.2µM | i | i | i | i | i
O=C(O)CN1C(=O)/C(=C\c2cccc(OCc3ccc(Cl)cc3Cl)c2)SC1=S | nt | i | i | 25.1µM | i | i
O=C(/C=C/c1ccco1)Nc1cccc(C(=O)Nc2ccccc2C(=O)O)c1 | i | 40µM | i | i | ? | i
SMILES | ClpP mod | TDP1 block | TSG101-PTAP inh | 12-LOX inh | Rango-impB inh | Rango dissoc inh
CCC1(c2ccc(F)cc2)NC(=O)N(CC(=O)Nc2ccc(-c3nc4ccc(C)cc4s3)cc2)C1=O (stereo unspecified) | 7.9µM | i | i | i | ? | i
Cc1cc2oc(=O)cc(CN(C)CCOc3ccc(F)cc3)c2cc1C | nt | nt | nt | i | nt | nt
Cc1ncsc1CCC(=O)N1CCN(CCCOc2ccc(F)cc2)CC1 | nt | nt | nt | i | nt | nt
COc1ccccc1N1CCN(C(=O)C(N)c2c(C)n[nH]c2C)CC1(C)C (stereo unspecified) | nt | nt | nt | i | nt | nt
CC(=O)/C(=C/Nc1ccc(Oc2ccccc2)cc1)c1ccccc1 | 7.94µM | i | i | i | i | i
Cc1ccc(S(=O)(=O)Nc2ccccc2C(=O)Nc2ccc(S(=O)(=O)Nc3nccc(C)n3)cc2)cc1 | 12.6µM | i | i | i | i | i
COCCN1Cc2nc(OCc3cccnc3)ccc2OCC1=O | nt | nt | nt | i | nt | nt
CC(NC(=O)C1CCN(c2cc(C(F)(F)F)ncn2)CC1)c1ccccc1 (stereo unspecified) | nt | nt | nt | 45µM | nt | nt
O=C(NC1CCCCCC1)c1nc2ncccn2n1 | 28µM | i | i | i | i | i
Cc1cccc(C)c1NC(=O)CCn1cnc2c1c(=O)n(C)c(=O)n2C | nt | nt | nt | i | nt | nt
O=c1[nH]c(=S)[nH]c2nc[nH]c12 | i | i | nt | nt | nt | nt
S=C(Nc1ccccc1)Nc1ccccn1 | i | nt | nt | ? | nt | nt
CC(=O)Nc1ccc(S(=O)(=O)N(Cc2ccccc2)c2ccccn2)cc1 | i | nt | i | i | i | i
O=C(Cc1ccc(Cl)cc1)N1CCC2(CC1)NC(=O)N(c1ccccc1Cl)N2 | nt | nt | nt | 1.41µM | nt | nt
NC(=S)Nc1cccc2cc3ccccc3cc12 | i | i | i | i | ? | ?
Nc1ccc2c(c1Cl)C(=O)c1ccc(N)c(Cl)c1C2=O | i | 3.5µM | i | i | i | i
CCc1nnc(SCC(=O)Nc2c(Cl)cccc2Cl)n1-n1cccc1 | nt | nt | nt | i | nt | nt
COc1ccc(NC(=O)N2CCCC(Cn3cnc4cccnc43)C2)c(C)c1 (stereo unspecified) | nt | nt | nt | i | nt | nt
COc1cccc2c(=O)c(C(=O)O)c[nH]c12 | 22.4µM | i | i | i | i | i
